The values that follow come from PubChem BioAssay.

Assay [1] is described as follows: optical density shifts of acrAB sulA E. coli – strain DRC41, OD650, 48 h, E. coli filamentation inducer project, primary screen (AID 1152).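 Note: E. coli MC1000 strain DRC41 lacking acrAB efflux pump and sulA.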 Particulars: higher = more signal, called active from +8 up or from −8 down.
A short description of assay [2]: probe aLefty1 binding on compound microarray – biochemical, small-molecule microarray, 635/667 nm fluorescence, primary screen (AID 1153).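 Note: score merges spot fluorescence with signal-to-noise ratio from the scanned slide images.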 The settings on record: higher = more signal.
Assay [3] can be described thus: plasmodial surface anion channel blockers, osmotic lysis – cell-based, P. falciparum Indochina, OD700, 1 h, primary screen (AID 1154). The settings on record: P. falciparum Indochina infected RBC osmotic lysis, higher = more signal, called active from +8 up or from −8 down.
Assay [4] can be described thus: plasmodial surface anion channel blockers, osmotic lysis – cell-based, P. falciparum Indochina, OD700, 2 h, primary screen (AID 1155).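 Note: lysis reports solute entry through the parasite surface anion channel PSAC.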 The settings on record: P. falciparum Indochina infected erythrocytes, higher = more signal, called active from +8 up or from −8 down.
A short description of assay [5]: changes in parasitized red cell lysis, either direction – P. falciparum Indochina, OD700, 3 h, PSAC antagonist project, primary screen (AID 1156). Particulars: P. falciparum-infected erythrocytes, osmotic lysis, higher = more signal, called active from +8 up or from −8 down.
Assay [6] in a line: plasmodial surface anion channel blockers, osmotic lysis – cell-based, P. falciparum Indochina, OD700, 18 h, primary screen (AID 1157). Particulars: P. falciparum Indochina infected erythrocytes, osmotic lysis OD700, 18 h; higher = more signal, called active from +8 up or from −8 down.
Assay [7] in a line: S6 kinase pathway phospho-S6 level changes – cell-based, A549, cytoblot, luminescence, serum-stimulated, primary screen (AID 1158).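 Note: serum-stimulated A549 lung adenocarcinoma cells; signal is phosphorylated S6 detected by cytoblot immunostaining with HRP secondary.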 Particulars: 5 h, higher = more signal.
Assay [8] deals with NADPH oxidase 2 (Homo sapiens) (UniProt P04839). Briefly: compounds shifting NOX2 Amplex Red fluorescence – cell-based, HEK293-NOX2, PMA-stimulated, NOX inhibitor project, primary screen (AID 1159). Note: test concentration not given here. Particulars: 45 min, higher = more signal, called active from +8 up or from −8 down.
The target in assay [9] is NADPH oxidase 4 (Homo sapiens) (UniProt Q9NPH5). The assay can be described thus: compounds shifting NOX4 Amplex Red fluorescence – cell-based, HEK293-NOX4, tetracycline-induced, NOX inhibitor project, primary screen (AID 1160). Particulars: HEK293-NOX4, Amplex Red H2O2 fluorescence, 45 min; higher = more signal, called active from +8 up or from −8 down.
Assay [10] addresses NADPH oxidase 5 (Homo sapiens) (UniProt Q96PH1). Briefly: compounds shifting NOX5 Amplex Red fluorescence – cell-based, HEK293-NOX5, NOX inhibitor project, primary screen (AID 1161). Particulars: HEK293-NOX5, ionomycin, 45 min, higher = more signal.
Assay [11] in a line: compound effects on lung adenocarcinoma cell viability – A549, calcein-AM fluorescence, 48 h, basal, profiling panel (AID 1162). Note: test concentration not given here. The settings on record: higher = more signal.
The nature of assay [12]: compound effects on differentiated 3T3-L1 adipocyte viability – cell-based, 3T3-L1 adipocytes, calcein-AM fluorescence, 48 h, basal, profiling panel (AID 1163). Note: test concentration not given here. The settings on record: 3T3-L1 adipocytes viability, higher = more signal.
Assay [13] is described as follows: compound effects on hepatocellular carcinoma cell viability – HepG2, calcein-AM fluorescence, 48 h, basal, profiling panel (AID 1164). Note: test concentration not given here. The settings on record: higher = more signal.
Assay [14] can be described thus: compound effects on multiple myeloma cell viability – MM1S, calcein-AM fluorescence, 48 h, basal, profiling panel (AID 1165).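 Note: viability of MM1S multiple myeloma cells under basal unstimulated conditions; test concentration not given here.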 The settings on record: higher = more signal.
The nature of assay [15]: calcein-AM signal in unstimulated myeloma cells – cell-based, calcein-AM fluorescence, 48 h, PK04 Diversity Set, profiling panel (AID 1166).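 Note: cells grown under basal conditions without added stimulus; test concentration not given here.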 Particulars: RPMI8226 myeloma viability, higher = more signal.
Assay [16] can be described thus: JC-1 mitochondrial signal, unstimulated HepG2 cells – cell-based, JC-1 fluorescence, 24 h, 100 nL compound, profiling panel (AID 1167). Note: test concentration not given here. The settings on record: HepG2 mitochondrial potential, higher = more signal.
Assay [17] in a line: JC-1 mitochondrial signal, unstimulated adipocytes – cell-based, JC-1 fluorescence, 3T3-L1 adipocytes, 24 h, 100 nL compound, profiling panel (AID 1168). Note: test concentration not given here. The settings on record: JC-1 mitochondrial fluorescence, higher = more signal, called active from +8 up or from −8 down.
The nature of assay [18]: JC-1 mitochondrial signal, unstimulated myeloma cells – cell-based, JC-1 fluorescence, RPMI8226, 24 h, 100 nL compound, profiling panel (AID 1169). Note: test concentration not given here. Particulars: JC-1 mitochondrial potential fluorescence, higher = more signal.
Assay [19] is described as follows: JC-1 mitochondrial signal, unstimulated MM1S myeloma – cell-based, JC-1 fluorescence, 24 h, 100 nL compound, profiling panel (AID 1170). Note: test concentration not given here. The settings on record: MM1S mitochondrial potential, higher = more signal.
Assay [20] is described as follows: resazurin metabolic signal in A549 cells – cell-based, resazurin fluorescence, 24 h, PK04 Diversity Set, profiling panel (AID 1171). Note: test concentration not given here. The settings on record: A549 viability, higher = more signal, called active from +8 up or from −8 down.

Each structure is given as a SMILES string. Active and inactive are the calls of the source.

Chain of NADPH oxidase 2 (Homo sapiens) (P04839 whole entry, looked up): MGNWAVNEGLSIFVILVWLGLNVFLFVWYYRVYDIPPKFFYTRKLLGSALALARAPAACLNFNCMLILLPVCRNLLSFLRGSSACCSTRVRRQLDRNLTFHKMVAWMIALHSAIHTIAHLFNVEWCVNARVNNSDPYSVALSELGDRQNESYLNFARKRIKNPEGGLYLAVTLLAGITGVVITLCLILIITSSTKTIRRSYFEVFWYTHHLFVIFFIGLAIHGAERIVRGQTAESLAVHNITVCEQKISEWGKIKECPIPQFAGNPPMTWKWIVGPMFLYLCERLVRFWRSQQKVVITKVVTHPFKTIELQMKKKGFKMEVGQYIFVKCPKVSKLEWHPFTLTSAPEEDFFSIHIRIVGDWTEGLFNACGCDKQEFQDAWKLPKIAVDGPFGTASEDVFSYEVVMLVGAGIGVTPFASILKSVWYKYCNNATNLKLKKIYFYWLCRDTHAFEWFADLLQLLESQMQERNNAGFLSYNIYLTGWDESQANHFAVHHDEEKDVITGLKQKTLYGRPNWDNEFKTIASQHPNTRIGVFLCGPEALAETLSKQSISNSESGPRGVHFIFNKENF
Chain of NADPH oxidase 4 (Homo sapiens) (Q9NPH5 whole entry, looked up): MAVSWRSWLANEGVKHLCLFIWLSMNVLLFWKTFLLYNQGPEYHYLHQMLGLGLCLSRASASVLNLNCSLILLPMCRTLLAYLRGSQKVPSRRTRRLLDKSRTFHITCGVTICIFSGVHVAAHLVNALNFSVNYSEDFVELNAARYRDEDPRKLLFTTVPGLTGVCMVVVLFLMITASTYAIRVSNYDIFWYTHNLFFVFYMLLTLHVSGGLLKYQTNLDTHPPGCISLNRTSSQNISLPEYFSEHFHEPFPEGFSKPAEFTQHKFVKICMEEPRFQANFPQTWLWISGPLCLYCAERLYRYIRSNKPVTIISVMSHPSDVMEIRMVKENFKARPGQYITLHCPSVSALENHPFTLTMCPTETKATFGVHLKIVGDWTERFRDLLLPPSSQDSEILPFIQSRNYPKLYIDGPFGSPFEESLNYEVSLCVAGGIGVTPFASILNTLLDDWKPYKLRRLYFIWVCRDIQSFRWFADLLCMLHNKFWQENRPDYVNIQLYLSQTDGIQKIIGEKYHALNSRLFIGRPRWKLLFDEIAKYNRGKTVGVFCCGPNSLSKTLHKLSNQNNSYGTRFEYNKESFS
Chain of NADPH oxidase 5 (Homo sapiens) (Q96PH1 whole entry, looked up): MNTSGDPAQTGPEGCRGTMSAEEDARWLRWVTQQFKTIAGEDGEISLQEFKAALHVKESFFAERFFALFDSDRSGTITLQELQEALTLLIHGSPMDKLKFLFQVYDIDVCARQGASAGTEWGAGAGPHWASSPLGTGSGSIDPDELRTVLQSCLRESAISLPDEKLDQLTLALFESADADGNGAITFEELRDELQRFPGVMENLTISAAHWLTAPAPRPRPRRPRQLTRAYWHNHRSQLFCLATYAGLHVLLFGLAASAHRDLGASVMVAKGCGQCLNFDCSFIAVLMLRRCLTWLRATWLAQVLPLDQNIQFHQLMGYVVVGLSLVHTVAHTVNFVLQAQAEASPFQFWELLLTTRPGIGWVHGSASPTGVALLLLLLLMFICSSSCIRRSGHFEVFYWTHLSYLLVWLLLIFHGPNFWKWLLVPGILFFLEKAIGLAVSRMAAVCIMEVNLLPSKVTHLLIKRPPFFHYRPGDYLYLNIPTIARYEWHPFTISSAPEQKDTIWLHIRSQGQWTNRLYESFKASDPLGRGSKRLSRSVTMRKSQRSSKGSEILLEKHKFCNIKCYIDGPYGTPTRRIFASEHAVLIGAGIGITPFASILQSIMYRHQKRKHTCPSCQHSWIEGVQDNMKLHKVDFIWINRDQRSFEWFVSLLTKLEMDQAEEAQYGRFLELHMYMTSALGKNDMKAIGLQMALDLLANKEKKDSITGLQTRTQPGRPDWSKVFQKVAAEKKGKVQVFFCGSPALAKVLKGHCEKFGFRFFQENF

As for `CC(=O)OC[C@H]1OC(ON=CC[C@@H]2C=C[C@H](OC(C)=O)[C@@H](COC(C)=O)O2)[C@H](OC(C)=O)[C@@H](OC(C)=O)[C@@H]1OC(C)=O` (stereo not given in full), the z-score in assay [1] is -0.0016 (inactive); in assay [3], 0.202 (inactive); in assay [4] it was 0.0995 (inactive); in [5] it was 0.153 (inactive); in assay [6], 0.22 (inactive); in assay [7], -0.999. Besides, the z-score in assay [8] was 0.00176 (inactive); in assay [9] it was 0.186 (inactive); in [10], 0.0378; in assay [11], -0.49; in [12] it was -0.403; in [13], -1.12. Also, the z-score is -0.092 in assay [14]; -0.878 in [15]; 0.0783 in assay [16]; -2.76 (inactive) in assay [17]; -0.796 in assay [18]; 0.23 in assay [19]. The z-score in [20] is 0.103 (inactive). Also, in [2], the composite z-score turned out to be 0.315.

Turning to `CCOC(=O)[C@H](Cc1ccccc1)NC(=O)CCC1CC(OC(=O)NCCc2ccc(F)cc2)CC2(CCCC(COC(=O)NCCc3ccccc3OC)O2)O1` (stereo not given in full), the z-score is -1.1 (inactive) in assay [1]; 0.425 (inactive) in assay [3]; 0.136 (inactive) in assay [4]; -0.106 (inactive) in [5]; 0.174 (inactive) in assay [6]; 0.392 in assay [7]. Also, the z-score in assay [8] was -0.106 (inactive); in assay [9], 0.151 (inactive); in assay [10], 0.294; in assay [11] it was -0.793; in assay [12] it was -0.702; in assay [13], 0.492. Besides, the z-score was -2.99 in assay [14]; -1.42 in [15]; 0.723 in [16]; 0.3 (inactive) in assay [17]; 0.165 in assay [18]; -1.02 in assay [19]. Also, the z-score in [20] was -0.301 (inactive). Further, the composite z-score in [2] was -0.0075.

Consider `O=C(NN=C1C[C@@H](O)[C@@H](O)[C@@H]2[C@@H]3C(=O)N(C4CCCCC4)C(=O)[C@@H]3CC[C@H]12)OCc1ccccc1`, for which the z-score was -0.898 (inactive) in assay [1]; 7.54 (inactive) in [3]; 0.844 (inactive) in [4]; 0.522 (inactive) in [5]; 0.551 (inactive) in assay [6]; 0.0279 in assay [7]. Further, the z-score is -0.0856 (inactive) in assay [8]; -1.85 (inactive) in [9]; -0.671 in [10]; 0.215 in [11]; 0.0766 in [12]; -0.822 in [13]. The z-score in [14] was -0.816; in [15], -0.284; in assay [16], -1.14; in assay [17], -0.458 (inactive); in [18], 0.219; in assay [19], 0.703. Also, the z-score in assay [20] was -0.401 (inactive). Besides, in assay [2], the composite z-score came to 0.0721.

`CCOC(=O)[C@H](CC(C)C)NC(=O)CCC1CC(OC(=O)NCc2cccc3ccccc23)CC2(CCCC(COC(=O)NCc3ccncc3)O2)O1` (stereo not given in full): the z-score is 0.432 (inactive) in assay [1]; 7.59 (inactive) in [3]; 1.02 (inactive) in [4]; -0.416 (inactive) in [5]; 0.42 (inactive) in assay [6]; 0.351 in assay [7]. For the same compound, the z-score in assay [8] is 0.402 (inactive); in assay [9], 0.142 (inactive); in assay [10], 0.365; in [11], 0.357; in assay [12], -0.0315; in [13], -0.215. Moreover, the z-score in assay [14] was -3.43; in assay [15], -1.8; in assay [16] it was 0.991; in [17], 0.666 (inactive); in assay [18], -0.12; in assay [19], -1.14. For the same compound, in [20], the z-score is 0.645 (inactive). Moreover, the composite z-score in [2] was -0.142.
